Results as given in the supplement of paper PMC3334620.
The full ranking holds about 33,000 sequences; the median of “E-score (-0.5 to 0.5)” is about -0.016, and the highest 2% start at about 0.32. Only a selection was taken, and the highest values are over-represented in it overall.

Molecular target: T1, Stp1 (UniProt B3LFK1)
T1 sequence: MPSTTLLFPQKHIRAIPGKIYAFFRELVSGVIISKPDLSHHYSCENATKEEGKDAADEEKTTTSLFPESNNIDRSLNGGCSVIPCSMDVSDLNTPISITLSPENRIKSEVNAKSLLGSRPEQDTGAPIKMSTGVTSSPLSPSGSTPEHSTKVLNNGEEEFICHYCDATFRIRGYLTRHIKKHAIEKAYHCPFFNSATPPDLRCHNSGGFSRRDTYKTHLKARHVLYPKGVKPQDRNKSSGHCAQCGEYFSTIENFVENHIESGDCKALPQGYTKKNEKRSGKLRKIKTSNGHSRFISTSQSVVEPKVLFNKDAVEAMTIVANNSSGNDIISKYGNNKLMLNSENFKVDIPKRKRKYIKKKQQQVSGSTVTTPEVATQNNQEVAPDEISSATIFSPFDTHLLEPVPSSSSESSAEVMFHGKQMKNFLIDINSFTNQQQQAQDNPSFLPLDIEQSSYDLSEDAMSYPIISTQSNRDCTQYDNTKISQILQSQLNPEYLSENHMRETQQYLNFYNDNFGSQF
Test: PBM E-score (8-mer binding enrichment) (E-score (-0.5 to 0.5)); higher = stronger / more preferred TF binding
Conditions: protein concentration: 200 nM; construct: GST-full length
Method: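 Universal 'all 10-mer' protein binding microarrays (Agilent AMADID 015681) probed with GST-tagged S. cerevisiae TFs (full-length or DBD) made by in vitro transcription/translation (PURExpress), about 100-200 nM. Bound TF was detected with fluorescent anti-GST. Each ungapped 8-mer (which stands for itself and its reverse complement) is scored by the PBM enrichment score (E-score), a modified Wilcoxon-Mann-Whitney statistic from -0.5 to +0.5, computed with the Universal PBM Analysis Suite. Scale: above 0.35 generally sequence-specific binding.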

| Sequence | PBM E-score |
| --- | --- |
| ACCGCTCA | 0.0634 |
| AAAGGCGC | 0.402 |
| AGCTACCG | -0.16 |
| CCCGGCGA | -0.0779 |
| GTGCGGGA | 0.041 |
| ATGTGGCA | 0.27 |
| AGATCCTC | -0.251 |
| AGGGATTG | -0.0197 |
| GAGAGCCC | -0.302 |
| ATACGGCC | 0.406 |
| CAGCGATC | -0.127 |
| GTCGACTA | 0.157 |
| CGATAGAC | 0.00428 |
| TGGTGAAA | 0.0915 |
| AACACTTA | 0.0357 |
| AAACGCCC | 0.231 |
| AGTGCGGA | 0.224 |
| AGGAGGCG | 0.201 |
| AGGCGCCG | 0.462 |
| ACGGCATA | 0.45 |
| ATTATTTA | 0.281 |
| ATCTTCAT | -0.0473 |
| AGAACGGC | 0.387 |
| CAGCTACG | -0.14 |
| CCTCGGGA | -0.121 |

| Sequence | PBM E-score |
| --- | --- |
| AGTACGGG | -0.156 |
| CCCTATTC | -0.0984 |
| GCCGCTCA | 0.381 |
| CCACACGA | -0.105 |
| GCTGCCCC | -0.0352 |
| CTAGAGTC | -0.33 |
| CCGAGCCG | 0.334 |
| AACAGCCG | 0.255 |
| CGCACGGA | 0.39 |
| GCTGGTCC | -0.253 |
| CAACGGAA | 0.123 |
| GAGGCGTA | 0.278 |
| CCGGCGGC | 0.152 |
| CTCTGAAA | 0.0291 |
| CGAACCTC | -0.0892 |
| AAGGCGTA | 0.234 |
| GGCCCCCA | -0.406 |
| AGGGTCGC | 0.0437 |
| GAGCCGGA | 0.0514 |
| ATGGCACA | 0.229 |
| ATTTGGTA | 0.144 |
| CCCGCGCC | 0.297 |
| GAAGGTAC | -0.11 |
| CTTGATGA | 0.1 |
| ATGCCTCA | 0.279 |

| Sequence | PBM E-score |
| --- | --- |
| GCAGGCGC | 0.148 |
| GCGCGAGA | 0.107 |
| ATTCTTCG | 0.00242 |
| CCGCTCTC | -0.0569 |
| TCGCGGCA | 0.346 |
| TCGTATAA | 0.136 |
| TAGGTGGA | -0.21 |
| AGCAGCGC | 0.0916 |
| GCAGCGCC | 0.33 |
| CAAGGCGG | 0.101 |
| CGATAAAC | 0.0166 |
| AGCACGAA | 0.0412 |
| CTTGATAC | 0.113 |
| GAAAGGAC | 0.0713 |
| TGCCGTAA | 0.34 |
| CGGAGCCG | 0.302 |
| CGAGGCCA | -0.178 |
| CAGTCGGG | -0.14 |
| CACCATTC | 0.0105 |
| GGTGCGAC | -0.0804 |
| AGAATAAC | -0.00738 |
| CCCGCGCA | -0.0346 |
| ATCACGGG | 0.00016 |
| CAGAGCCA | -0.148 |
| GTGCGGCA | 0.469 |

| Sequence | PBM E-score |
| --- | --- |
| ACTCTGAG | -0.046 |
| CAGCGCGA | -0.0618 |
| ATGGATTA | -0.0582 |
| ACAGTGCG | -0.022 |
| AGCGCAGA | -0.0529 |
| ACGCGGCC | 0.326 |
| GGTGGTTA | 0.00324 |
| AAACGCCG | 0.428 |
| GTGGCATA | 0.0347 |
| AAGACGCC | 0.321 |
| AGCGGGAT | 0.0317 |
| AGGTACCC | -0.414 |
| ACTATCTG | -0.183 |
| TTGAACAA | 0.0506 |
| ATGCGGAG | -0.0518 |
| AACGGGGG | -0.316 |
| ACACGAAA | 0.0839 |
| AAGTGTGC | 0.122 |
| CGGCGTCA | 0.399 |
| GCCTCTCC | 0.0401 |
| CCCTTGCA | -0.163 |
| ACAGGGTA | -0.125 |
| CAAGATCA | 0.101 |
| CAAAGCCC | -0.0858 |
| AACGCCAC | 0.245 |

| Sequence | PBM E-score |
| --- | --- |
| CCCGTACA | -0.0395 |
| CCGAGGCG | 0.333 |
| CAGCACGG | 0.333 |
| ATCAGTTG | 0.00725 |
| ATAGTGCC | 0.311 |
| CCGTATCA | 0.327 |
| TCCCATCA | -0.201 |
| ATCGCCTC | 0.356 |
| ACGTTTAA | 0.12 |
| GCGTGCGA | -0.0235 |
| ACCCGTAG | -0.36 |
| TAGGCGCA | 0.155 |
| CGTAATAC | 0.186 |
| AGGCTCAG | -0.0826 |
| TAGCCGAA | 0.00682 |
| CAGATTTA | 0.198 |
| AAGGCAAT | 0.253 |
| AGCGGCGG | 0.337 |
| GGCATTAC | 0.364 |
| GCAAGGCA | 0.38 |
| AATACGGG | -0.0327 |
| ATAAAGGG | 0.0416 |
| TGCACTAA | 0.109 |
| ACGCCACA | 0.295 |
| AGAGAGAA | -0.198 |

| Sequence | PBM E-score |
| --- | --- |
| AGGCAGAG | -0.00743 |
| AAGCGCCA | 0.0796 |
| GCAGCGCA | -0.103 |
| CAAGATCG | -0.123 |
| CTACGGTA | -0.146 |
| AAGGCGGC | 0.319 |
| GCTGATCC | -0.116 |
| ATGGTGCG | -0.0219 |
| AGCCGCCG | 0.361 |
| ACAACGGC | 0.308 |
| AGGCGCAT | 0.241 |
| CGGCGCCG | 0.484 |
| AATCCTTC | -0.128 |
| AGGCGCAA | 0.279 |
| GAAAGGCA | 0.376 |
| TAAAGTGA | 0.135 |
| GCGGCGTA | 0.433 |
| AAACGCCT | 0.141 |
| AAGGAGCC | -0.0111 |
| ACGGCGTC | 0.472 |
| CCTTGCAC | 0.127 |
| CTGCCTCA | -0.0442 |
| GCCGTATA | 0.475 |
| CAGCGATG | -0.0761 |
| TGGCGCCA | 0.26 |

| Sequence | PBM E-score |
| --- | --- |
| AGCGGCAA | 0.321 |
| AAGGCTCG | -0.0294 |
| ACGGCTCT | 0.454 |
| CCTAACAG | 0.121 |
| CACCATAC | -0.0768 |
| AGACATTG | -0.194 |
| AATATCGT | 0.141 |
| CGCTAAAG | 0.0823 |
| AGGGCACT | 0.239 |
| CCTCCTGC | -0.205 |
| GCGGCGCA | 0.463 |
| CGATCAGA | -0.053 |
| TCGGCAGA | -0.0589 |
| CGGCGATA | 0.395 |
| GGTGAGGA | 0.0236 |
| CAAAGGCG | 0.129 |
| GGTGGCAC | 0.147 |
| TATTGCGA | 0.165 |
| AGGTGCCC | -0.0256 |
| ATCCGTCA | -0.0596 |
| TCCTCTAA | -0.222 |
| AGGCTTCA | -0.0829 |
